The values below come from PubChem BioAssay AID743395 (Broad Institute, 2014).

About 480 (40%) of roughly 1,200 compounds were called active. The set was probably picked from earlier hits. The list is a sample of the results. Results with a measured potency or affinity are listed apart. Unmarked numbers belong to inactive results. How the calls were made is not given here.

The experiment in a line: viability loss in human hepatoma cells – cell-based, CellTiter-Glo luminescence, cherry-pick, set 2, cytotoxicity control, dose response (AID 743395).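 Further: 0% = neutral control wells and -100% = positive control wells.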 As to conditions: HepG2 viability, CellTiter-Glo ATP luminescence, 72 h; series mostly up to 26 µM; activity change, negative = cytotoxicity: at the top concentration.
For the compound `COc1ccc(C#Cc2ccc([C@H]3[C@H]4CN(C(=O)c5ccncc5)CCCCN4[C@H]3CO)cc2)cc1`, the “activity change, negative = cytotoxicity” value was -22.7%.

With `OC[C@H]1[C@H](c2ccc(C#CC3(O)CCCC3)cc2)[C@H]2CN(Cc3ccccc3F)CCCCN21`, the “activity change, negative = cytotoxicity” value was -17.8%.

In the case of `O=S(=O)(Cc1ccccc1)N1CCCCN2[C@H](C1)[C@@H](c1ccc(C#Cc3ccccc3)cc1)[C@@H]2CO`, the “activity change, negative = cytotoxicity” value is -21.4%. With `C[C@]12C=CC(=O)C=C1CC[C@@H]1C2[C@@H](O)C[C@@]2(C)C1CC[C@]2(O)C(=O)COC(=O)CCC(=O)O` (stereo partly specified), the “activity change, negative = cytotoxicity” value was -0.286%. With `Nc1nn(-c2ccccc2)c(N)c1N=Nc1cccc(F)c1` the figure was -13.9%. In the case of `CCN(C(=O)COc1ccc2ccc(=O)oc2c1)C1CCCCC1`, the “activity change, negative = cytotoxicity” value is -7.77%. `CC(C)Nc1nc(Nc2ccc(Cl)cc2F)c2sccc2n1`: the “activity change, negative = cytotoxicity” value is -18%.

On to `COc1cc(C(=O)N2CCC(C(N)=O)CC2)ccc1OCc1c(C)noc1C`, for which the “activity change, negative = cytotoxicity” value is -3.78%.

Turning to `Cc1noc(C)c1COc1ccc(C(=O)N2CCN(S(=O)(=O)c3ccc(F)cc3)CC2)cc1`, the “activity change, negative = cytotoxicity” value was -4.3%. On to `CCOC(=O)c1c(NC(=O)CN2C(=O)NC3(CCC(C)CC3)C2=O)sc(C)c1CC` (stereo unspecified), for which the “activity change, negative = cytotoxicity” value was 3.65%. With `CC(Oc1ccccc1Cl)C(=O)Nc1ccc(S(=O)(=O)Nc2nccs2)cc1` (stereo unspecified) the figure was -13.9%; with `CCCCCCCCCC(=O)OCC(O)CO` (stereo unspecified), 3.56%. Turning to `O=C(CSc1nnc(Cn2c(=O)sc3ccccc32)n1-c1ccccc1)NCc1ccco1`, the “activity change, negative = cytotoxicity” value is -0.55%.

`Cc1cccc(COc2ccccc2C(=O)NC2CCC(O)CC2)c1` (stereo unspecified): the “activity change, negative = cytotoxicity” value is -4.57%. Consider `Cc1csc2sc(-c3ccnc(SCC(=O)NCc4ccccc4)n3)c(C)c12`, for which the “activity change, negative = cytotoxicity” value was -12.3%. `CCC(=O)N1[C@H](CN(CC)C(C)=O)[C@@H](c2ccc(-c3ccccc3)cc2)[C@@H]1CO`: the “activity change, negative = cytotoxicity” value is 1.41% [at 23.5 µM].

`CC(C)C#Cc1ccc([C@@H]2[C@@H](CO)N3C(=O)CN(S(=O)(=O)c4ccccc4)C[C@@H]23)cc1`: the “activity change, negative = cytotoxicity” value is -4.65%. With `CN(C[C@@H]1N[C@H](CO)[C@H]1c1ccccc1)C(=O)c1ccccn1`, the “activity change, negative = cytotoxicity” value was 1.53%. As for `CNC(=O)CC1C(=O)N(c2ccc(F)cc2)C(=S)N1NC(=O)c1ccc(Cl)cc1` (stereo unspecified), the “activity change, negative = cytotoxicity” value was -23.1%.

For the compound `C[C@H]1CCCCO[C@H](CN(C)C(=O)Nc2ccc(C(F)(F)F)cc2)[C@@H](C)CN([C@@H](C)CO)C(=O)c2cc(NC(=O)Nc3ccc(F)cc3)ccc2O1`, the “activity change, negative = cytotoxicity” value was -0.6%. With `C[C@H]1CCCCO[C@@H](CN(C)C(=O)C2CCCCC2)[C@@H](C)CN([C@@H](C)CO)C(=O)c2cc(NC(=O)Nc3ccc(C(F)(F)F)cc3)ccc2O1` the figure was -1.26% [at 23.5 µM]; with `C[C@H]1CCCCO[C@@H](CN(C)C(=O)Nc2ccc(C(F)(F)F)cc2)[C@@H](C)CN([C@@H](C)CO)C(=O)c2cc(NC(=O)Nc3ccc4c(c3)OCO4)ccc2O1`, -1.27%. As for `C[C@H]1CCCCO[C@@H](CN(C)C(=O)Nc2ccc(C(F)(F)F)cc2)[C@@H](C)CN([C@@H](C)CO)C(=O)c2cc(NC(=O)Nc3ccc(F)cc3)ccc2O1`, the figure is 14.7%; as for `C[C@@H]1CN([C@@H](C)CO)C(=O)c2cccc(NC(=O)NC3CCCCC3)c2O[C@@H]1CN(C)Cc1ccc(Cl)c(Cl)c1`, 5.25%; as for `C[C@H](CO)N1C[C@H](C)[C@@H](CN(C)C(=O)Nc2ccc(C(F)(F)F)cc2)OCCCC[C@H](C)Oc2ccc(NC(=O)Nc3ccc(F)cc3)cc2C1=O`, -21%. Take `C[C@H]1CN([C@@H](C)CO)S(=O)(=O)c2ccc(/C=C/c3ccccc3)cc2O[C@@H]1CN(C)C(=O)Nc1ccc(F)cc1`: the “activity change, negative = cytotoxicity” value is -1.73%. Consider `Cn1cnc2nc[nH]c2c1=S`, for which the “activity change, negative = cytotoxicity” value is 1.09%. With `Cc1ccc(NC(=O)COc2ccc(Br)cc2CO)cc1S(=O)(=O)N1CCOCC1` the figure was 5.44%; with `CCc1nc(C)cn1S(=O)(=O)c1ccc2c(c1)OCCO2`, 23%. With `COC(=O)c1[nH]c2c(c1C)C(=O)CC(c1cccc(OC)c1)C2` (stereo unspecified), the “activity change, negative = cytotoxicity” value is -9.76%.

Turning to `CCCCC(=NCCc1c(C)[nH]c2ccccc12)C1=C(O)CC(c2ccccc2)CC1=O` (stereo unspecified), the “activity change, negative = cytotoxicity” value is -16.5%.

On to `O=C(Cc1ccccn1)NCC[C@H]1CC[C@@H](NC(=O)Nc2ccc(C(F)(F)F)cc2)[C@@H](CO)O1`, for which the “activity change, negative = cytotoxicity” value is 8.05%.

Turning to `Cc1ccc(S(=O)(=O)N(Cc2cc3ccccc3[nH]c2=O)c2cccc(C)c2)cc1`, the “activity change, negative = cytotoxicity” value is 1.26%.

`C=CC(C)(C)c1[nH]cnc1/C=C1\NC(=O)C(C(C)C)NC1=O` (stereo unspecified): the “activity change, negative = cytotoxicity” value was -24.7%.

For the compound `O=C(Cc1ccc(Cl)cc1)OCC(=O)c1ccc[nH]1`, the “activity change, negative = cytotoxicity” value is -6.25%. In the case of `Cc1ccc(CN(C)CC(=O)Nc2cccc([N+](=O)[O-])c2)o1`, the “activity change, negative = cytotoxicity” value is -15.2%. With `CCCCN(C(=O)c1cc(S(=O)(=O)N2CCCCC2)ccc1Cl)c1c(N)n(CC(C)C)c(=O)[nH]c1=O` the figure was -14.3%; with `CN1C(=O)c2cc(NC(=O)Cc3ccccc3)ccc2OC[C@@H]2O[C@H](CC(=O)NCc3ccc(Cl)cc3)CC[C@H]21`, -16%.

Consider `O=C(C[C@H]1CC[C@@H]2[C@H](COC[C@@H](O)CN2S(=O)(=O)c2ccccc2)O1)Nc1ccc(-c2ccccc2)cc1`, for which the “activity change, negative = cytotoxicity” value was -22.6%. On to `COc1ccc(NC(=O)CSc2nnc(Cc3cccs3)n2C)cc1`, for which the “activity change, negative = cytotoxicity” value is -0.153%.

Turning to `CCCCn1cnc2c(c(CC#N)nn2-c2ccccc2)c1=N`, the “activity change, negative = cytotoxicity” value is 0.565%.
